Paper PMC7862700, “An all-to-all approach to the identification of sequence-specific readers for epigenetic DNA modifications on cytosine”

Key:
Experiment in all cases: DAPPL (digital affinity profiling via proximity ligation, sequencing); 10 mM Tris-HCl pH 7.5, 50 mM NaCl, 1 mM DTT, 4% glycerol, room temperature, 30 min; GST-TFs on glutathione beads, 16-mer random dsDNA library, 0.1% formaldehyde crosslink after washing; high values mean tight binding
Conditions in all cases: protein: recombinant; tags: N-terminal GST; dsDNA, one strand shown
[1] = biological target: T1, FLI1 (Homo sapiens, UniProt Q01543 1-452)
T1 sequence: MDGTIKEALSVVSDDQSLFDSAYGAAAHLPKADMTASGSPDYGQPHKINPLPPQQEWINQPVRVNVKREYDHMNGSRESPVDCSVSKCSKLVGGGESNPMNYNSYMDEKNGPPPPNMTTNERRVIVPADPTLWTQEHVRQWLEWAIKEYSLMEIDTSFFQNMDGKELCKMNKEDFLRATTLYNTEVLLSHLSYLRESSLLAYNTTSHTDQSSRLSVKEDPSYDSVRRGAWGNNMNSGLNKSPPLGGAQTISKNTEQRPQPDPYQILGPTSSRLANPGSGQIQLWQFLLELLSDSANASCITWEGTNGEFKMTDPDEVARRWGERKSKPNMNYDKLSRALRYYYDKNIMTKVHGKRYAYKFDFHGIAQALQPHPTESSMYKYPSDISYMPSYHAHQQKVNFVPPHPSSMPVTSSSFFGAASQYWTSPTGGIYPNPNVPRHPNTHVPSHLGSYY
Outline: (§1)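 The binding signal reported is, for every hexamer, its read frequency for a factor over its read frequency for the tag-only sample. Reads came from pools of yeast-expressed, GST-fused human transcription factors on glutathione beads, barcoded with DNA and mixed with that sample, which were incubated with 200 nmole of a random double-stranded 16-mer DNA library in Tris/NaCl/DTT/glycerol buffer at room temperature for 30 min. After washing, the pools were crosslinked with 0.1% formaldehyde, proximity-ligated with BsaI/T4 ligase for 1 h at 37 °C, PCR-amplified and sequenced on an Illumina NextSeq500.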

[2] = biological target: T2, ELK1 (Homo sapiens, UniProt P19419 1-428)
T2 sequence: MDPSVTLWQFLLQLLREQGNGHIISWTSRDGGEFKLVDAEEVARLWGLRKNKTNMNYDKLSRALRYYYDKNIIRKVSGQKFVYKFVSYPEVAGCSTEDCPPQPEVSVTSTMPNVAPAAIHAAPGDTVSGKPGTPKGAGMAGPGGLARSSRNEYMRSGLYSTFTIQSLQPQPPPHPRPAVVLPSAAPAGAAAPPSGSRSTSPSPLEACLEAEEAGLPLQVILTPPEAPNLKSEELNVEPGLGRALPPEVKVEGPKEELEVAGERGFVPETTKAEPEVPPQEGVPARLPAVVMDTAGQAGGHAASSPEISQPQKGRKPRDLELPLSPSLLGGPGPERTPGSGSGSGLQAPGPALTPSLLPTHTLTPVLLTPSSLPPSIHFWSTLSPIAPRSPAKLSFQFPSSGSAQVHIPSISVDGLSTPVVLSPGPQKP
Outline: as §1

[3] = biological target: T3, GABPA (Homo sapiens, UniProt Q06546 1-454)
T3 sequence: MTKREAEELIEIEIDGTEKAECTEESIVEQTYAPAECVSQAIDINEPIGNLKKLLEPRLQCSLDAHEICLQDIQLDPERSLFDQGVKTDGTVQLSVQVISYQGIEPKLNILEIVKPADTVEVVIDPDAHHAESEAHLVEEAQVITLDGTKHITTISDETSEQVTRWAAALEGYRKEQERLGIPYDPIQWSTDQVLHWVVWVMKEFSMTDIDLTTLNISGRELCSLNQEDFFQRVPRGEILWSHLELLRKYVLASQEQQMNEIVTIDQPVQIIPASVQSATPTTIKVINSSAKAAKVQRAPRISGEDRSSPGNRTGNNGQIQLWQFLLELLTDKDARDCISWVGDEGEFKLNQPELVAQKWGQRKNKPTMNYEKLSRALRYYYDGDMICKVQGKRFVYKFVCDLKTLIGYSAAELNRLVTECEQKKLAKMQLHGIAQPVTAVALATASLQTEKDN
Outline: as §1

[4] = biological target: T4, ERG (Homo sapiens, UniProt P11308 1-479)
T4 sequence: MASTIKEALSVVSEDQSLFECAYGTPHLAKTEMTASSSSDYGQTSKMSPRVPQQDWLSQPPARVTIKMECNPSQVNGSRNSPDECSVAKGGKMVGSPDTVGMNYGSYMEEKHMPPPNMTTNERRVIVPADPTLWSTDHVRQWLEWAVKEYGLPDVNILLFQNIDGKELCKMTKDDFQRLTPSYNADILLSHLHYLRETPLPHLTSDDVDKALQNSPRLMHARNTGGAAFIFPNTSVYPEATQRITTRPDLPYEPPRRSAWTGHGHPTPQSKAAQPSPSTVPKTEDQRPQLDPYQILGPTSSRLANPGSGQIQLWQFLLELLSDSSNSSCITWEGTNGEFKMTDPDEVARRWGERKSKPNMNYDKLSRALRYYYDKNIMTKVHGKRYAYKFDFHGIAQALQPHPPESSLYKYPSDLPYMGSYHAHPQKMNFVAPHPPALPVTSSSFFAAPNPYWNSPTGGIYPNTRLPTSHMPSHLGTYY
Outline: as §1

[5] = biological target: ELF1 (Homo sapiens, UniProt P32519 1-619)
Outline: as §1

[6] = biological target: T5, EHF (Homo sapiens, UniProt Q9NZC4 1-300)
T5 sequence: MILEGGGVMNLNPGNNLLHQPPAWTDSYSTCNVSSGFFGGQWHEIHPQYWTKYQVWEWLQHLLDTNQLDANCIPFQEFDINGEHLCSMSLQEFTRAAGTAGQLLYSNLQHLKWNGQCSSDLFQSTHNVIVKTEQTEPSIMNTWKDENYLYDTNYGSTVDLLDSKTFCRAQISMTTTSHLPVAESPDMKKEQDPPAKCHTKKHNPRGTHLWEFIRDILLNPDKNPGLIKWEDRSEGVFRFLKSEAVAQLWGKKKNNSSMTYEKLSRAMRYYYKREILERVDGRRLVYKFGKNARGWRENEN
Outline: as §1

[7] = biological target: SPI1 (Homo sapiens, UniProt P17947 1-270)
Outline: as §1

[8] = biological target: SPIB (Homo sapiens, UniProt Q01892 1-262)
Outline: as §1

[9] = biological target: T6, ELK3 (Homo sapiens, UniProt P41970 1-407)
T6 sequence: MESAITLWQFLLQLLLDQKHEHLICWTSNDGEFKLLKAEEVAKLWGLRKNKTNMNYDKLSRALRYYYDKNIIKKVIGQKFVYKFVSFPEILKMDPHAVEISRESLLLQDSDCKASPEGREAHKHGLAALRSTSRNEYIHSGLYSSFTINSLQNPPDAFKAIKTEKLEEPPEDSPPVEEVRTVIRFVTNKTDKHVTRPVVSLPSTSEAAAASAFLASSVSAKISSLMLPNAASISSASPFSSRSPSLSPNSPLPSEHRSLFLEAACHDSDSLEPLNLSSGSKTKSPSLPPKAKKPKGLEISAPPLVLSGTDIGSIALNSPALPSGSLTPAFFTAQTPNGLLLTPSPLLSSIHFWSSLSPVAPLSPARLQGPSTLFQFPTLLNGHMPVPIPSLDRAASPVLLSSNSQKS
Outline: as §1

Sequence of SPIB (Q01892 whole entry): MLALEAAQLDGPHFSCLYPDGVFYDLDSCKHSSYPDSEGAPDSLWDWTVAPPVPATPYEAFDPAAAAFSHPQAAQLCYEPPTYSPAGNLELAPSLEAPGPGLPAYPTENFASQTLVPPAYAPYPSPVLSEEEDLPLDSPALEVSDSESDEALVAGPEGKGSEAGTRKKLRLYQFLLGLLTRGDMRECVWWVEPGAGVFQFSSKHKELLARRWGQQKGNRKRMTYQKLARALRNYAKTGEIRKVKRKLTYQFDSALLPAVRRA
Sequence of ELF1 (P32519 whole entry): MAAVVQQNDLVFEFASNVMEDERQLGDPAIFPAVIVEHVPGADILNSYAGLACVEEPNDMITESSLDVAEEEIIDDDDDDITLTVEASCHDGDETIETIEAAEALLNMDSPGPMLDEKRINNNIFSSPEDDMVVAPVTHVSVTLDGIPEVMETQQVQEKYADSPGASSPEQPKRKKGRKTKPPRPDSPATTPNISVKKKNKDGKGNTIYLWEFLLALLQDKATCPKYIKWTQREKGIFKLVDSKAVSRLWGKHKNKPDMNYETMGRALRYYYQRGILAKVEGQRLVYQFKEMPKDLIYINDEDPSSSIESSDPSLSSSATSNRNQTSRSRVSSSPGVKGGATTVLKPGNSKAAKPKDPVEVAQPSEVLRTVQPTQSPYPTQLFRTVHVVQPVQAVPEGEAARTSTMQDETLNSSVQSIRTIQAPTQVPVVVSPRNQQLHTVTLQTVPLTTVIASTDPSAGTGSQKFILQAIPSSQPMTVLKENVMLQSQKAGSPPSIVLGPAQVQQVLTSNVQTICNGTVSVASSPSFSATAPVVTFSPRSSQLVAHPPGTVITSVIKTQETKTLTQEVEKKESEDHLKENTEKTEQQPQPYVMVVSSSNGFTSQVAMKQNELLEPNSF

| Sequence | binding signal [1] | binding signal [2] | binding signal [3] | binding signal [4] | binding signal [5] | binding signal [6] | binding signal [7] | binding signal [8] | binding signal [9] |
| --- | --- | --- | --- | --- | --- | --- | --- | --- | --- |
| ATGCGG | 1.3 fold enrichment (6-mer frequency, TF over GST control) | 1.22 fold enrichment (6-mer frequency, TF over GST control) | 1.2 fold enrichment (6-mer frequency, TF over GST control) | 1.22 fold enrichment (6-mer frequency, TF over GST control) | 1.2 fold enrichment (6-mer frequency, TF over GST control) | 1.31 fold enrichment (6-mer frequency, TF over GST control) | 1.56 fold enrichment (6-mer frequency, TF over GST control) | 1.32 fold enrichment (6-mer frequency, TF over GST control) | 1.23 fold enrichment (6-mer frequency, TF over GST control) |
| CTACGT | 1.29 fold enrichment (6-mer frequency, TF over GST control) | 1.23 fold enrichment (6-mer frequency, TF over GST control) | 1.18 fold enrichment (6-mer frequency, TF over GST control) | 1.19 fold enrichment (6-mer frequency, TF over GST control) | 1.13 fold enrichment (6-mer frequency, TF over GST control) | 1.25 fold enrichment (6-mer frequency, TF over GST control) | 1.08 fold enrichment (6-mer frequency, TF over GST control) | 1.27 fold enrichment (6-mer frequency, TF over GST control) | 1.31 fold enrichment (6-mer frequency, TF over GST control) |
| CTTTAG | 1.27 fold enrichment (6-mer frequency, TF over GST control) | 1.31 fold enrichment (6-mer frequency, TF over GST control) | 1.21 fold enrichment (6-mer frequency, TF over GST control) | 1.12 fold enrichment (6-mer frequency, TF over GST control) | 1.19 fold enrichment (6-mer frequency, TF over GST control) | 1.08 fold enrichment (6-mer frequency, TF over GST control) | 1.28 fold enrichment (6-mer frequency, TF over GST control) | 1.11 fold enrichment (6-mer frequency, TF over GST control) | 1.11 fold enrichment (6-mer frequency, TF over GST control) |
| ATGGCT | 1.17 fold enrichment (6-mer frequency, TF over GST control) | 1.34 fold enrichment (6-mer frequency, TF over GST control) | 1.29 fold enrichment (6-mer frequency, TF over GST control) | 1.37 fold enrichment (6-mer frequency, TF over GST control) | 1.37 fold enrichment (6-mer frequency, TF over GST control) | 1.4 fold enrichment (6-mer frequency, TF over GST control) | 1.28 fold enrichment (6-mer frequency, TF over GST control) | 1.37 fold enrichment (6-mer frequency, TF over GST control) | 1.28 fold enrichment (6-mer frequency, TF over GST control) |
| GCGACC | 1.09 fold enrichment (6-mer frequency, TF over GST control) | 1.11 fold enrichment (6-mer frequency, TF over GST control) | 1.09 fold enrichment (6-mer frequency, TF over GST control) | 1.17 fold enrichment (6-mer frequency, TF over GST control) | 1.15 fold enrichment (6-mer frequency, TF over GST control) | 1.2 fold enrichment (6-mer frequency, TF over GST control) | 1.07 fold enrichment (6-mer frequency, TF over GST control) | 1.08 fold enrichment (6-mer frequency, TF over GST control) | 1.02 fold enrichment (6-mer frequency, TF over GST control) |
| ACTGCC | 1.47 fold enrichment (6-mer frequency, TF over GST control) | 1.44 fold enrichment (6-mer frequency, TF over GST control) | 1.44 fold enrichment (6-mer frequency, TF over GST control) | 1.44 fold enrichment (6-mer frequency, TF over GST control) | 1.42 fold enrichment (6-mer frequency, TF over GST control) | 1.46 fold enrichment (6-mer frequency, TF over GST control) | 1.48 fold enrichment (6-mer frequency, TF over GST control) | 1.41 fold enrichment (6-mer frequency, TF over GST control) | 1.3 fold enrichment (6-mer frequency, TF over GST control) |
| GATGCA | 1.15 fold enrichment (6-mer frequency, TF over GST control) | 1.14 fold enrichment (6-mer frequency, TF over GST control) | 1.18 fold enrichment (6-mer frequency, TF over GST control) | 1.11 fold enrichment (6-mer frequency, TF over GST control) | 1.06 fold enrichment (6-mer frequency, TF over GST control) | 1.2 fold enrichment (6-mer frequency, TF over GST control) | 1.06 fold enrichment (6-mer frequency, TF over GST control) | 1.23 fold enrichment (6-mer frequency, TF over GST control) | 1.16 fold enrichment (6-mer frequency, TF over GST control) |
| GCACTG | 1.18 fold enrichment (6-mer frequency, TF over GST control) | 1.12 fold enrichment (6-mer frequency, TF over GST control) | 1.14 fold enrichment (6-mer frequency, TF over GST control) | 1.07 fold enrichment (6-mer frequency, TF over GST control) | 1.1 fold enrichment (6-mer frequency, TF over GST control) | 1.12 fold enrichment (6-mer frequency, TF over GST control) | 1.14 fold enrichment (6-mer frequency, TF over GST control) | 1.05 fold enrichment (6-mer frequency, TF over GST control) | 1.06 fold enrichment (6-mer frequency, TF over GST control) |
